# Reference: the supplement of paper PMC8253809
# Test system: SUDIPGXIII (diffuse intrinsic pontine glioma line)
# Assay: growth inhibition (% activity, log2 RLU normalised to DMSO / staurosporine); higher = more growth inhibition
# Conditions: 33 µM
# Outline: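 In triplicate, pHGG cell lines and H9-derived neural stem cells were treated for 7 days at 37 °C, 5% CO2 with approved drugs at a single final concentration of about 33 μM, added by pin tool. CellTiter-Glo luminescence, after log2 transformation, was normalised on each plate to % activity between solvent and positive control wells. Growth inhibition is reported as the median across replicates.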
row,SMILES,growth inhibition [%]
1,O=c1c(-c2ccc(O)cc2)coc2cc(O)ccc12,0.974
2,Oc1ncnc2[nH]ncc12,0.643
3,Oc1ccc(/C=C/c2cc(O)cc(O)c2)cc1,-0.764
4,CCCCCCCCCCCCCCCC[N+](C)(C)C,18.1
5,COc1cc(C(=O)NC2CCCNC2)cc(OC)c1OC (stereo not given),-1.95
6,O=C(O[C@H]1CN2CCC1CC2)N1CCc2ccccc2[C@@H]1c1ccccc1,1.13
7,Cc1nc2n(c(=O)c1CCN1CCC(c3noc4cc(F)ccc34)CC1)CCCC2O (stereo not given),-0.0722
8,COc1cc2c(cc1Cc1cccc(Cl)c1F)c(=O)c(C(=O)O)cn2[C@H](CO)C(C)C,5.02
9,CC1=C(C(=O)O)N2C(=O)[C@@H](NC(=O)[C@H](N)c3ccccc3)[C@H]2SC1,2.38
10,COc1ccc(-c2ccc3cc(C(=O)O)ccc3c2)cc1C12CC3CC(CC(C3)C1)C2,1.39
11,COCCCOc1cc(C[C@@H](C[C@H](N)[C@@H](O)C[C@H](C(=O)NCC(C)(C)C(N)=O)C(C)C)C(C)C)ccc1OC,0.132
12,C=C1CCC(O)CC1=CC=C1CCCC2(C)C1CCC2C(C)CCCC(C)(C)O (stereo not given),-0.781
13,COc1cc2c(cc1O)CC[C@@H]1[C@@H]2CC[C@]2(C)[C@@H](O)CC[C@@H]12,1.78
14,[O-]n1ccccc1=S.[O-]n1ccccc1=S.[Zn+2],59.7
15,Nc1ccc(S(=O)(=O)Nc2nccs2)cc1,0.0367
16,CCC1=C(C)CN(C(=O)NCCc2ccc(S(=O)(=O)NC(=O)N[C@H]3CC[C@H](C)CC3)cc2)C1=O,0.817
17,CS(=O)(=O)c1ccc([C@@H](O)[C@@H](CF)NC(=O)C(Cl)Cl)cc1,38
18,COC(=O)C1=C(C)NC(C)=C(C(=O)OC)C1c1ccccc1[N+](=O)[O-],-0.486
19,CC(C)Cn1cnc2c(N)nc3ccccc3c21,0.156
20,CCOc1ccc2ccccc2c1C(=O)N[C@@H]1C(=O)N2[C@@H]1SC(C)(C)[C@@H]2C(=O)O,2.26

row,SMILES,growth inhibition [%]
1,Cc1onc(-c2ccccc2Cl)c1C(=O)N[C@@H]1C(=O)N2[C@@H]1SC(C)(C)[C@@H]2C(=O)O,-9.34
2,O=C[C@H](O)[C@@H](O)[C@H](O)CO,-0.863
3,CO/N=C(\C(=O)N[C@@H]1C(=O)N2C(C(=O)O)=C(Cn3ccc(=N)n3CCO)CS[C@H]12)c1csc(N)n1,1.31
4,CC(=O)Oc1cc2c(s1)CCN(C(C(=O)C1CC1)c1ccccc1F)C2 (stereo not given),-1.75
5,CC(C)n1c(/C=C/[C@@H](O)C[C@@H](O)CC(=O)O)c(-c2ccc(F)cc2)c2ccccc21,3.96
6,C[C@@H]1CC(=O)NN=C1c1ccc(NN=C(C#N)C#N)cc1,0.449
7,CCCCC1=NC2(CCCC2)C(=O)N1Cc1ccc(-c2ccccc2-c2nnn[nH]2)cc1,0.582
8,C[C@@H](O[C@H]1OCCN(Cc2n[nH]c(=O)[nH]2)[C@H]1c1ccc(F)cc1)c1cc(C(F)(F)F)cc(C(F)(F)F)c1,10.1
9,COC(=O)C1=C(C)NC(C)=C(C(=O)OCC(C)C)C1c1ccccc1[N+](=O)[O-] (stereo not given),2.06
10,CC#CCn1c(N2CCC[C@@H](N)C2)nc2c1c(=O)n(Cc1nc(C)c3ccccc3n1)c(=O)n2C,-0.213
11,CC(C)(O/N=C(\C(=O)N[C@@H]1C(=O)N2C(C(=O)[O-])=C(C[n+]3ccccc3)CS[C@H]12)c1csc(N)n1)C(=O)O,0.376
12,CCC(=O)O[C@@H](O[P@](=O)(CCCCc1ccccc1)CC(=O)N1C[C@H](C2CCCCC2)C[C@H]1C(=O)O)C(C)C,-1.04
13,O=C(O)c1cn(C2CC2)c2cc(N3CCNCC3)c(F)cc2c1=O,-1.57
14,N[C@H](C(=O)O)[C@H](O)c1ccc(O)c(O)c1,-4.54
15,COCCCC/C(=N\OCCN)c1ccc(C(F)(F)F)cc1,2.91
16,O=C1c2cccc3c2[C@H](CCC3)CN1[C@@H]1CN2CCC1CC2,0.79
17,CC(C)(C)C(=O)OCOP(=O)(COCCn1cnc2c(N)ncnc21)OCOC(=O)C(C)(C)C,3.59
18,CCOC(=O)C1=C(C)NC(C)=C(C(=O)OCC)C1c1ccccc1/C=C/C(=O)OC(C)(C)C,7.34
19,Cc1ncc(C[n+]2csc(CCO)c2C)c(N)n1,0.53
20,CN1c2cc(O)c(N=NC(N)=O)cc2CC1S(=O)(=O)O (stereo not given),-12.4
